PGC1a acetyl inh: inhibitors of PGC1a acetylation signal, primary screen, cell-based, U2OS, AlphaScreen, inhibitor mode; AID 651687, 2012; inhibition, % at 15.6 µM; AlphaScreen anti-acetyl-lysine; with virally co-expressed GCN5 acetyltransferase; actives 0.17% (n = 350,000);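 active = every replicate shows inhibition of at least 40%; inconclusive = mean inhibition at least 40% but some replicate below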;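 note: 0% = neutral control wells and 100% = positive control wells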
EWS-Fli inh: EWS/Fli-driven NR0B1 reporter inhibitors, primary screen, A673 cells, NR0B1 luciferase, luminescence, MLPCN library; inhibition, % at 12.6 µM; actives 0.67% (n = 350,000); viability-normalised;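 active = mean inhibition of at least 50% after viability correction, with every replicate also passing that limit; inconclusive = mean reaches 50% but only one of two replicates passes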;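 note: firefly luciferase signal divided by Alamar Blue viability fluorescence both relative to DMSO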
TRPM1 prom inh: inhibitors of MITF-dependent TRPM1 promoter reporter, primary screen, cell-based, SK-MEL-5, single point, luciferase. AID 488899, 2010. actives 0.83% (n = 330,000). inhibition, % at 12.5 µM. SK-MEL-5 TRPM1 promoter luciferase, 24 h;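 active = mean inhibition across replicates of 60% or more, whatever share of single replicates reaches that level; inconclusive = some that reach 60%, reason not given; inactive = mean inhibition across replicates below 60%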
LMP1 NFkB inh: EBV LMP1-driven NF-kappaB luciferase reporter inhibitors, primary screen, cell-based, luminescence, single point; inhibition, % at 12.5 µM; AID 504558, 2011; LMP1-induced NF-kappaB luciferase reporter cells; actives 0.69% (n = 350,000); in the data active = inhibition above about 41%; inconclusive = no clear call, values can overlap the other calls;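 note: 0% = neutral control wells and 100% = reference inhibitor control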
PAX8 reporter: inhibitors of PAX8-driven TPO luciferase reporter, primary screen, RMG-I cells, single concentration. SteadyGlo, 24 h. inhibition, % at 12.6 µM. actives 1.2% (n = 360,000). AID 652154, 2013;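 active = mean replicate inhibition at least 60% with every replicate also reaching 60%; inconclusive = only one of the two criteria is met; inactive = mean below 60% and not all replicates reaching 60%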;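 note: luciferase light reporting Pax8 driven TPO promoter activity; plate controls were median of neutral control wells for no effect and mitoxantrone controls for full effect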
LGR2 antag: inhibitors of bursicon-induced LGR2 CRE-luciferase signal, primary screen, cell-based, HEK293, CRE-luciferase reporter, bursicon stimulation | Drosophila bursicon receptor LGR2 (rickets) | inhibition, % at 9.99 µM | bursicon-stimulated, 4 h | actives 0.35% (n = 380,000);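 active = drop in luminescence signal, shown as inhibition above about 50% in the replicate tests, limit read from the data, passing the limit was not always enough; inconclusive = probably only some replicates passing the limit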;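 note: agonist challenge used bursicon conditioned medium at about half maximal strength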
Starred values were filed as active, the others as inactive; ? = inconclusive; · = no result shown. Most compounds without a hit are left out; they make up all but 2.2% or so of the library.

SMILES	PGC1a acetyl inh	EWS-Fli inh	TRPM1 prom inh	LMP1 NFkB inh	PAX8 reporter	LGR2 antag
O=C1NC(=S)S/C1=C\C=C\c1ccc([N+](=O)[O-])o1	-73	70*	90*	-48	48	20
COc1ccc(-c2cc3nc(NCc4ccc(N(C)C)cc4)n(C)c(=O)c3s2)cc1OC	9	9	·	·	6	74*
C[C@H](CO)N1C[C@H](C)[C@@H](CN(C)S(=O)(=O)c2ccc(F)cc2)Oc2c(NC(=O)CCC(F)(F)F)cccc2C1=O	2	3	6	0	-8	5
O=C1C=CCCN1C(=O)/C=C/c1cccc(Br)c1	46*	64*	·	·	11	·
CCOC(=O)c1cnc(Nc2nc3ccccc3o2)nc1CSc1nnc(C)s1	1	·	-17	-10	-10	·
O=S(=O)(/C=C/C=C/S(=O)(=O)c1ccccc1)c1ccccc1	37	65*	111*	-10	117*	46
COc1cccc(NC(=O)N[C@H]2CC[C@H](CC(=O)NCc3ccncn3)O[C@H]2CO)c1	-9	2	·	·	-5	-31
COc1ccc(N2CCN(C(=O)c3[nH]c(C(F)(F)F)nc3-c3ccccc3)CC2)cc1	10	-9	·	·	8	-8
COc1cccc(S(=O)(=O)N(C)C[C@@H]2OCc3ccccc3-c3ccccc3C(=O)N([C@@H](C)CO)C[C@@H]2C)c1	-13	0	·	·	91*	22
O=C(COC(=O)c1ccc(F)c([N+](=O)[O-])c1)NC(=O)NCc1ccccc1	-3	9	70*	0	3	·
CC(=O)O[C@]1(C(C)=O)CC[C@H]2[C@@H]3C=C(C)C4=CC(=O)CC[C@@H]4[C@H]3CC[C@@]21C	1	13	4	52*	14	-11
Cc1cc2ccccc2cc1C(=O)c1ccccc1	-2	-22	-8	-1	-8	-2
CO[C@H]1CN(C)C(=O)c2cc(NC(C)=O)ccc2OC[C@H](C)N(Cc2ccccn2)C[C@@H]1C	-15	-2	·	·	·	7
C[C@@H](NCCCn1cnc2c(OCc3ccccc3)ncnc21)c1cccc2ccccc12	2	-16	69*	1	19	3
CCOc1ccc(OCC(=O)Nc2cccc(S(=O)(=O)NC3=NCCC3)c2)cc1	-11	-7	-25	1	5	18
C[C@H](CO)N1C[C@H](C)[C@H](CN(C)C(=O)Nc2ccc(F)cc2)Oc2ccc(NC(=O)Nc3ccc4c(c3)OCO4)cc2C1=O	-12	-12	·	·	-9	3
C=CCNc1nc(Nc2ccc(OC)c(OC)c2)c2sc(-c3ccccc3)cc2n1	-19	56*	·	·	·	31
C[C@@H]1CN([C@H](C)CO)C(=O)c2cc(NC(=O)CCCN(C)C)ccc2O[C@H]1CN(C)S(=O)(=O)c1ccc(F)cc1	2	-6	·	·	-4	-1
CC(=NNC(=S)N1CCN(c2ccccn2)CC1)c1nccs1	·	·	·	74*	·	·
Cc1nc(Nc2nc3ccccc3o2)nc2c1CCC2	·	·	25	57*	31	·
CCCNC(=O)N1C[C@@H](O)COC[C@@H]2O[C@@H](CC(=O)NCc3ccncn3)CC[C@H]21	-4	5	·	·	-19	15
COc1ccc(CN(C)C[C@H]2OCCCC[C@@H](C)Oc3ccc(NC(=O)Nc4ccc(C(F)(F)F)cc4)cc3C(=O)N([C@@H](C)CO)C[C@H]2C)cc1	-5	69*	·	·	?	·
NN1C(=O)NC(c2ccccc2)(c2ccccc2)C1=O	2	0	6	8	-2	20
COc1cc(/C=C/C(=O)c2ccc(NS(=O)(=O)c3ccc(C)cc3)cc2)cc(OC)c1O	·	·	67*	3	81*	47
COc1ccc(/C=N/NC(=O)c2cccnc2)cc1CN1CCN(c2ccc(F)cc2)CC1	0	8	-2	-22	23	0
SMILES	PGC1a acetyl inh	EWS-Fli inh	TRPM1 prom inh	LMP1 NFkB inh	PAX8 reporter	LGR2 antag
COCCn1c(C)c(C)c2c(NCCc3ccccc3)ncnc21	51*	38	-3	4	-26	35
C[C@@H]1CN([C@@H](C)CO)C(=O)c2c(c3ccccc3n2C)-c2ccccc2CO[C@@H]1CN(C)S(=O)(=O)c1ccc(C(F)(F)F)cc1	·	9	·	·	97*	?
Nc1cc(OCC(F)(F)F)cc([N+](=O)[O-])c1	·	·	7	0	-3	-3
COCC#Cc1cnc2c(c1)C(=O)N([C@@H](C)CO)C[C@@H](C)[C@H](CN(C)C(=O)c1cccnc1)O2	-10	-7	·	·	·	3
CCOc1ccc(N2CC(O)=C(c3nc4ccccc4c(=O)[nH]3)C2=N)cc1	9	-7	-10	46*	4	25
COc1cccc(-c2ccc3n(c2=O)C[C@@H]2[C@@H](CO)[C@H](C(=O)N4CCOCC4)N[C@H]32)c1	·	-5	·	·	-10	-5
O=C(C[C@@H]1CC[C@H]2[C@@H](COC[C@@H](O)CN2Cc2ccc(Oc3ccccc3)cc2)O1)N1CCN(c2ccccc2)CC1	-8	36	·	·	64*	18
CN1/C(=C\C(=O)C[n+]2ccc3ccccc3c2)C(C)(C)c2ccccc21	2	42	?	19	78*	0
CN1/C(=C/c2cccc[n+]2CCO)Sc2ccccc21	·	-8	14	-2	-9	-1
COC(=O)C1=C(C)N(Cc2ccccc2C(F)(F)F)C(=NCc2ccc(C(F)(F)F)cc2)NC1c1ccc(C(F)(F)F)cc1 (configuration not stated)	·	-4	·	·	10	-12
CCCC[C@@H](CNC)NC[C@H](Cc1ccc(O)cc1)NCCc1ccc(OCC)cc1	-7	24	96*	-15	53	18
C[C@H]1CN([C@@H](C)CO)S(=O)(=O)c2ccc(-c3cccc(C(=O)N(C)C)c3)cc2O[C@@H]1CN(C)C(=O)Nc1ccc(F)cc1	-5	0	·	·	·	3
C[C@@H]1CCCCO[C@@H](CN(C)CC2CC2)[C@H](C)CN([C@@H](C)CO)C(=O)c2cc(NC(=O)Nc3ccc(C(F)(F)F)cc3)ccc2O1	-3	6	·	·	23	9
C[C@H](CO)N1C[C@H](C)[C@H](CN(C)C(=O)Nc2ccc(F)cc2)Oc2c(NC(=O)NC3CCCCC3)cccc2C1=O	2	-2	·	·	-1	3
CCOC(=O)N1CCN(C(=O)c2cc(Cl)c(Cl)cc2C(=O)O)CC1	84*	3	4	-7	·	2
Cc1ccc(C(=O)NC(NCc2ccccc2)C(Cl)(Cl)Cl)cc1 (configuration not stated)	0	5	-2	-1	145*	-1
CC(=Cc1ccccc1)C(=O)c1ccccc1	2	-6	·	-8	-5	2
COc1ccc(C2=Nn3c(nnc3-c3ccccc3)SC2)cc1OC	4	·	-12	9	·	-26
